Records with an inconclusive call do not appear. The source made the active and inactive calls. Unless noted, calls come from the whole dose curve; as a rule, active = well fitted curve in the direction sought with a large enough effect in the repeat runs; inconclusive = weak or mixed curves; inactive = no such curve, though single readings can be large; an effect the other way counts as inactive or inconclusive.
Tested on: not listed separately
Experiment: qHTS assay to identify small molecule agonists of the estrogen receptor beta (ER-beta) signaling pathway - cell viability counter screen (AID 1259380); note: nearly all actives have a fitted effect of over 30% in size
Details: ER-beta-bla HEK293T viability, CellTiter-Glo luminescence, 16 h; series mostly up to 92.4 µM; activity change, negative = cytotoxicity: at the top concentration
Outline: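 Luminescence read-out (CellTiter-Glo, 30 min, room temp) taken in the same wells as the beta-lactamase reporter assay; ER-beta-UAS-bla HEK293T cells exposed to DMSO-dissolved compounds for 16 hr at 37C in 2% charcoal-stripped FBS medium.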
% is set by controls: 0 for no effect and ±100 for the full control effect.

Row | Structure (SMILES) | activity change, negative = cytotoxicity
1 | FC(F)(Cl)C(F)(Cl)Cl | 4.55% (inactive)
2 | Cc1ccc2c(Cl)cc(Cl)c(O)c2n1 | -0.47% [at 42.5 µM] (inactive)
3 | CC(C)(O)C(=O)O | 0.402% (inactive)
4 | N#C[C@@H]1CC(F)(F)CN1C(=O)CNC1CC2CCC(C1)N2c1ncccn1 (stereo not given in full) | -0.901% (inactive)
5 | O=C1C=CCCC1 | 3.33% (inactive)
6 | NC(=O)c1ccccc1 | -0.951% (inactive)
7 | CC(=O)CC/C=C(\C)CC/C=C(\C)CC/C=C(\C)CCC=C(C)C | 2.92% [at 42.5 µM] (inactive)
8 | C/C(=C(\CCO)SS/C(CCO)=C(\C)N(C=O)Cc1cnc(C)nc1N)N(C=O)Cc1cnc(C)nc1N | 2.97% [at 42.5 µM] (inactive)
9 | CCCCCCCCCCCCCCCCC(=O)O | -1.79% [at 42.5 µM] (inactive)
10 | Cc1c(-c2cccnc2)c2ccccc2n1CCCCC(=O)O | -0.124% (inactive)
11 | Clc1nc2ccccc2nc1Cl | -0.451% (inactive)
12 | CC(C)=CCC[C@H](C)CCO | 4.42% (inactive)

Biological target: Androgen receptor (Homo sapiens) (UniProt P10275)
Experiment: qHTS assay to identify small molecule agonists of the androgen receptor (AR) signaling pathway in the presence of an antagonist (AID 1259381; calls by dose curve; note: nearly all actives have a fitted effect of over 15% in size)
Details: MDA-kb2 MMTV-luciferase, AR agonist + nilutamide, 16 h; series mostly up to 92.4 µM; activation: at the top concentration
Outline: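 Luciferase read-out (ONE-Glo, 30min room temperature) in MDA-kb2 MMTV-reporter cells; agonist mode run in presence of AR antagonist nilutamide, 3.0uM final. Compounds tested as 15-point series, 16hr exposure at 37C, 0% CO2.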

Androgen receptor (Homo sapiens), sequence (P10275 whole entry, looked up): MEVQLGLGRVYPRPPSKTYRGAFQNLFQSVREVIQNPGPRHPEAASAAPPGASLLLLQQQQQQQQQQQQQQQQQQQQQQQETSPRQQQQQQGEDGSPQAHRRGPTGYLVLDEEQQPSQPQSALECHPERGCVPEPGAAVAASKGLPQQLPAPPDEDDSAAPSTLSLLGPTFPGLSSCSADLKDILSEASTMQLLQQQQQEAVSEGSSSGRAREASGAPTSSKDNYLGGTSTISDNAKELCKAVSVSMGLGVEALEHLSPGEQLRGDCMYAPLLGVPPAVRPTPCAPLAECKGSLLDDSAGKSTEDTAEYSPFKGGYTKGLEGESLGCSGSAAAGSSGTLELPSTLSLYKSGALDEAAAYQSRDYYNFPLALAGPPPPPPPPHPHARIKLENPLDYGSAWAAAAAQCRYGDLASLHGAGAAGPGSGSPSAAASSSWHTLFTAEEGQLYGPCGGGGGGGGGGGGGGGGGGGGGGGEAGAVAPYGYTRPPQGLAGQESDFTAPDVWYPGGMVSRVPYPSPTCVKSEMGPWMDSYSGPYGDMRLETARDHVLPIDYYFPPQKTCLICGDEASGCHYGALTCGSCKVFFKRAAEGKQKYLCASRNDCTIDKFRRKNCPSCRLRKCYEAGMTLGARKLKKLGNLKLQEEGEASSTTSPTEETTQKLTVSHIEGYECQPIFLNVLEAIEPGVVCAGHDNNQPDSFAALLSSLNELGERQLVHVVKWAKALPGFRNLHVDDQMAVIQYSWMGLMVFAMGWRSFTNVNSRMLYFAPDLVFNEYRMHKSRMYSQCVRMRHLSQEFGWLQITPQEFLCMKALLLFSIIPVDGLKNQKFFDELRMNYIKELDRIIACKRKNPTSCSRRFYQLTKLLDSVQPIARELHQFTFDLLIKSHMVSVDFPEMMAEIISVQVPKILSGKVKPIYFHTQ

Row | Structure (SMILES) | activation
13 | CC(C(=O)O)c1ccc2c(c1)Cc1cccnc1O2 (stereo not given) | 3.49% [at 42.5 µM] (inactive)
14 | Nc1ccc(F)cc1F | 0.0895% (inactive)
15 | O=C(c1ccco1)N1CCNCC1 | -0.625% [at 42.5 µM] (inactive)
16 | CCCOC(C)=O | -0.989% (inactive)
17 | FC(F)(Cl)C(F)(Cl)Cl | -0.2% (inactive)
18 | Cc1ccc2c(Cl)cc(Cl)c(O)c2n1 | 4.05% [at 42.5 µM] (inactive)
19 | N#C[C@@H]1CC(F)(F)CN1C(=O)CNC1CC2CCC(C1)N2c1ncccn1 (stereo not given in full) | 0.0014% (inactive)
20 | NC(=O)c1ccccc1 | 0.158% (inactive)
21 | CCCCCCCCCCCCCCCCC(=O)O | 7.01% [at 42.5 µM] (inactive)

Tested on: not listed separately
Experiment: qHTS assay to identify small molecule antagonists of the estrogen receptor beta (ER-beta) signaling pathway - cell viability counter screen (AID 1259382);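 note: HEK293T cells carrying ER-beta-UAS-bla reporter stimulated with estradiol; nearly all actives have a fitted effect of over 55% in size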
Details: ER-beta-UAS-bla HEK293T viability, CellTiter-Glo luminescence, 16 h; series mostly up to 92.4 µM; activity change, negative = cytotoxicity: at the top concentration
Outline: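 Luminescent ATP read-out (CellTiter-Glo, 30 min, RT) taken in the same wells as the bla reporter assay. HEK293T ER-beta-UAS-bla cells in 2% charcoal-stripped FBS were exposed to compounds with 1nM E2 for 16 hr at 37C.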

Row | Structure (SMILES) | activity change, negative = cytotoxicity
22 | CC(C)(C)NCC(O)COc1ccc(NC(=O)NC2CCCCC2)cc1 (stereo not given) | -5.99% [at 42.5 µM] (inactive)
23 | O=C(O)c1ccc2cc(O)ccc2c1 | 3.79% (inactive)
24 | CC(C(=O)O)c1ccc2c(c1)Cc1cccnc1O2 (stereo not given) | 0.832% [at 42.5 µM] (inactive)
25 | CC(O)CN (stereo not given) | 14.9% (inactive)
26 | CCCCCC1CCC(=O)O1 (stereo not given) | 1.7% (inactive)
27 | OCCc1ccncc1 | 2.34% (inactive)
28 | CCCCOC(=O)C(C)Oc1ccc(Oc2ccc(C(F)(F)F)cn2)cc1 (stereo not given) | 4.1% (inactive)
29 | O=Cc1ccc(Cl)c([N+](=O)[O-])c1 | -2.09% (inactive)
30 | CCC(CC)C(=O)O | 4.78% (inactive)
31 | Nc1ccc(F)cc1F | -1.79% (inactive)
32 | CCOC(OCC)OCC | 0.445% (inactive)
33 | CCCC1CCCC(=O)O1 (stereo not given) | -3% (inactive)
34 | C=C[Si]1(C)O[Si](C)(C=C)O[Si](C)(C=C)O[Si](C)(C=C)O1 (stereo not given) | 10% (inactive)
35 | CCOC(C)OCC | -1.38% (inactive)
36 | C=CCCC | -4.48% (inactive)
37 | O=C(c1ccco1)N1CCNCC1 | 4.88% [at 42.5 µM] (inactive)
38 | COC(=O)c1cc(Cl)ccc1[N+](=O)[O-] | 0.545% (inactive)
39 | CC1(C)CC(=O)CC(C)(C)N1 | 8.3% (inactive)
40 | CCC(=O)O[C@@H]1C[C@H]2CC[C@]1(C)C2(C)C | 5.63% (inactive)
41 | S=c1[nH][nH]c(=S)s1 | 2% (inactive)

Row | Structure (SMILES) | activity change, negative = cytotoxicity
42 | CCCCCCCCCCCC(=O)OCC | 1.36% (inactive)
43 | CCCCCCCCCCCCCCCCCCCl | -0.0396% [at 8.39 µM] (inactive)
44 | CCCC(=O)OCc1ccccc1 | 4.28% (inactive)
45 | O=C(O)c1ccccc1-n1cc(C(=O)O)c(=O)c2cc(Nc3c(F)cc(F)cc3Cl)c(Cl)cc21 | 0.67% (inactive)
46 | CCCCCCCCS | 4.54% (inactive)
47 | CCCOC(C)=O | 2.64% (inactive)
48 | C[C@@H](O)[C@H]1C(=O)N2C(C(=O)O)=C(S[C@@H]3CN[C@H](CNS(N)(=O)=O)C3)[C@H](C)[C@H]12 | 2.29% [at 42.5 µM] (inactive)
49 | FC(F)(Cl)C(F)(Cl)Cl | 1.41% (inactive)
50 | Cc1ccc2c(Cl)cc(Cl)c(O)c2n1 | 1.49% [at 42.5 µM] (inactive)
51 | CC(C)(O)C(=O)O | 0.0721% (inactive)
52 | N#C[C@@H]1CC(F)(F)CN1C(=O)CNC1CC2CCC(C1)N2c1ncccn1 (stereo not given in full) | 3.1% (inactive)
53 | O=C1C=CCCC1 | 7.27% (inactive)
54 | NC(=O)c1ccccc1 | -2.97% (inactive)
55 | CC(=O)CC/C=C(\C)CC/C=C(\C)CC/C=C(\C)CCC=C(C)C | 0.222% [at 42.5 µM] (inactive)
56 | C/C(=C(\CCO)SS/C(CCO)=C(\C)N(C=O)Cc1cnc(C)nc1N)N(C=O)Cc1cnc(C)nc1N | 4.69% [at 42.5 µM] (inactive)
57 | CCCCCCCCCCCCCCCCC(=O)O | -6.2% [at 42.5 µM] (inactive)
58 | Cc1c(-c2cccnc2)c2ccccc2n1CCCCC(=O)O | -6.18% (inactive)
59 | Clc1nc2ccccc2nc1Cl | 6.93% (inactive)
60 | CC(C)=CCC[C@H](C)CCO | 6.48% (inactive)

Reference: PubChem BioAssay (Tox21)
